Only some compounds are listed: those with a hit (about 8.2% of all), similar ones and a draw of the others.
KB-3-1 cytotox = KB-3-1 parental cell cytotoxicity; AID 1347075; KB-3-1 viability, CellTiter-Glo ATP luminescence, 72 h; actives 1.4% (n = 400,000); Potency, µM (top dose mostly 46.1 µM), usual class: cytotoxic; also: % is scaled to controls: 0 for no effect and ±100 for the full control effect; nearly all actives have a fitted effect of over 60% in size
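Screening of KB-3-1 cells (DMEM, 10% FBS, phenol-red free) ran from lowest to highest compound concentration; after 72 h at 37 °C viability was read luminescently and curves fitted.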
MCF10A rerep = inducers of DNA re-replication in MCF 10A breast cells; Potency, µM (doses to about 46.1 µM), for inactives: at the top dose activity, positive = re-replication, usual class: activators; actives 2.9% (n = 350,000); MCF 10A DNA re-replication, Hoechst nuclear intensity, 48 h; AID 624296; also: % of control where 0% means no effect; nearly all actives have a fitted effect of over 50% in size
KB-V1 cytotox = KB-V1 MDR subline cytotoxicity; KB-V1 MDR cells viability, CellTiter-Glo, 72 h; Potency, µM (series often up to 46.1 µM), most hits filed as cytotoxic; actives 3.4% (n = 400,000); also: % is scaled to controls: 0 for no effect and ±100 for the full control effect; nearly all actives have a fitted effect of over 60% in size
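KB-V1 MDR subline cells in DMEM (phenol-red free, 10% FBS) exposed to compounds in qHTS concentration series for 72 h at 37 degrees C. Viability read by CellTiter-Glo luminescence; concentration-effect curves fitted after normalization and correction.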
SW480 rereplic = inducers of DNA re-replication in SW480 colon cancer cells; SW480 DNA re-replication, Hoechst DNA content imaging, 48 h; Potency, µM (top dose mostly 46.1 µM), for inactives: top-dose re-replication activation, usual class: activators; actives 1.8% (n = 340,000); AID 624297; also: % of control where 0% means no effect; nearly all actives have a fitted effect of over 55% in size
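Hoechst fluorescence of nuclei (405 nm excitation, 500-530 nm emission) measured by plate-scanning imager after 48 hr compound exposure at 37 C; re-replication scored as increased number of nuclei with elevated intensity.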
ELG1 repair inh = inhibitors of ELG1-dependent DNA repair in HEK293T cells; actives 2.3% (n = 330,000); HEK293T ELG1-luciferase reporter, luminescence, 16 h; DNA damage induced by 5-fluorouridine; Potency, µM (titrated, usually from 46.1 µM), for the others: at the highest dose activity change, negative = inhibition, hits mostly inhibitors; also: % is scaled to controls: 0 for no effect and ±100 for the full control effect; nearly all actives have a fitted effect of over 55% in size
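In this reporter screen, reduction of luminescence relative to DMSO vehicle indicated activity. Compounds and 5-fluorouridine were added together to 2,000 cells per well, incubated for 16 hr at 37 °C, then developed with ONE-Glo.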
Numbers without * were called inactive. Calls follow the shape of the dose curve; as a rule, active = well fitted curve in the direction sought with a large enough effect; inconclusive = small, poorly fitted or top-dose-only effect, or another doubt; inactive = no such curve, though single readings can be large; an effect the other way counts as inactive or inconclusive. Potency is read from the fitted curve at half-maximal effect.

How did CC1(C)C(=O)Nc2ccccc2N1C(=O)COC(=O)c1ccc(Cl)c(S(=O)(=O)NCc2ccccc2)c1 do in these assays?
KB-3-1 cytotox: inactive; MCF10A rerep: 0%; KB-V1 cytotox: inactive; SW480 rereplic: -7%; ELG1 repair inh: 21µM*

Results for Cc1cc(C(=O)CSc2nnc(-c3ccccc3)n2C)c(C)n1C ?
KB-3-1 cytotox: inactive; MCF10A rerep: -1%; KB-V1 cytotox: 7.3µM*; SW480 rereplic: -8%; ELG1 repair inh: -16%

Results for CCCCc1nc(NCCNC(=O)c2ccco2)c(C#N)c2c1CSC(C)(C)C2 ?
KB-3-1 cytotox: inactive; MCF10A rerep: inconclusive; KB-V1 cytotox: 2.3µM*; SW480 rereplic: inconclusive; ELG1 repair inh: 15µM*

What do the screens show for `O=C(c1ccc(Cl)c(S(=O)(=O)N2CCCCC2)c1)N1CCN(c2ccccc2)CC1`?
MCF10A rerep: 5%; SW480 rereplic: 1%; ELG1 repair inh: inconclusive

How did COc1ccc(OC)c(-c2cc(C(=O)Nc3c(C)n(C)n(-c4ccccc4)c3=O)no2)c1 do in these assays?
KB-3-1 cytotox: inactive; MCF10A rerep: 16%; KB-V1 cytotox: 23µM*; SW480 rereplic: 3%; ELG1 repair inh: -3%

How did Cc1cccc(-n2c(SCc3cc(=O)n4ccsc4n3)nc3ccccc32)c1 do in these assays?
KB-3-1 cytotox: inconclusive; MCF10A rerep: 8%; KB-V1 cytotox: 13µM*; SW480 rereplic: inconclusive; ELG1 repair inh: inconclusive

What do the screens show for `CNC(=S)N1N=C(c2ccccc2)CC1c1ccccc1Cl` (stereo unspecified)?
KB-3-1 cytotox: inconclusive; MCF10A rerep: inconclusive; KB-V1 cytotox: inactive; SW480 rereplic: 10%; ELG1 repair inh: 4%

What do the screens show for `Cc1ccc(/C=N/NC(=O)c2cc3c(s2)CCCC3)o1`?
KB-3-1 cytotox: inactive; MCF10A rerep: -5%; KB-V1 cytotox: inactive; SW480 rereplic: 0%; ELG1 repair inh: inconclusive

How did O=C(O)CCCC(=O)Nc1ccc(C(=O)NCc2cccnc2)cc1 do in these assays?
KB-3-1 cytotox: inactive; MCF10A rerep: -6%; KB-V1 cytotox: inactive; SW480 rereplic: -4%; ELG1 repair inh: 0%

Results for CN(Cc1ccc(Cl)cc1)C(=O)CCl ?
KB-3-1 cytotox: 16µM*; MCF10A rerep: inconclusive; KB-V1 cytotox: inconclusive; SW480 rereplic: inconclusive; ELG1 repair inh: inconclusive

How did CC(C)(C)c1cc(NC(=O)Nc2ccc(Br)cc2Cl)no1 do in these assays?
KB-3-1 cytotox: inactive; MCF10A rerep: inconclusive; KB-V1 cytotox: inactive; SW480 rereplic: 8%; ELG1 repair inh: 2%

Results for Cc1nc(N2CCN(S(=O)(=O)c3ccccc3C#N)CC2)c2c(-c3ccccc3)csc2n1 ?
KB-3-1 cytotox: inconclusive; MCF10A rerep: 25%; KB-V1 cytotox: inconclusive; SW480 rereplic: 9%; ELG1 repair inh: 12µM*

How did COc1ccccc1NC(=O)Nc1nc(CC(=O)N2CCN(c3ccccc3F)CC2)cs1 do in these assays?
KB-3-1 cytotox: inconclusive; MCF10A rerep: inconclusive; KB-V1 cytotox: inconclusive; SW480 rereplic: -429%; ELG1 repair inh: 16µM*

What do the screens show for `Cn1nc([N+](=O)[O-])nc1Oc1ccc(C(C)(C)C)cc1`?
KB-3-1 cytotox: inactive; MCF10A rerep: inconclusive; KB-V1 cytotox: 15µM*; SW480 rereplic: -2%; ELG1 repair inh: -7%

Results for C=C[C@]1(C)C=C2CC[C@H]3[C@@](C)(CCC[C@@]3(C)C(=O)O)[C@@H]2CC1 ?
KB-3-1 cytotox: inactive; MCF10A rerep: 12%; KB-V1 cytotox: inactive; SW480 rereplic: -1%; ELG1 repair inh: inconclusive

What do the screens show for `CCOc1ccccc1OCCCCn1c(-c2ccc(Cl)cc2)nc2ccccc2c1=O`?
KB-3-1 cytotox: inactive; KB-V1 cytotox: inactive

How did O=C(c1ccc(Cl)cc1)n1nc(-c2ccco2)nc1NCc1cccs1 do in these assays?
KB-3-1 cytotox: inactive; KB-V1 cytotox: inactive

What do the screens show for `CCOC(=O)C1=C(COC(=O)COc2ccc(C(=O)CC)cc2)NC(=O)NC1C` (stereo unspecified)?
KB-3-1 cytotox: inactive; MCF10A rerep: -2%; KB-V1 cytotox: inactive; SW480 rereplic: -7%; ELG1 repair inh: 0%

What do the screens show for `CC(C)CC(=O)OC1C(N2CCOCC2)c2c(ccc(/C=C/C(=O)N3CCOCC3)c2O)OC1(C)C` (stereo unspecified)?
KB-3-1 cytotox: inactive; MCF10A rerep: 14%; KB-V1 cytotox: inconclusive; SW480 rereplic: -4%; ELG1 repair inh: 16µM*
